Assay [1] is described as follows: Nuclear factor erythroid 2-related factor 2/antioxidant responsive element (Nrf2/ARE) small molecule agonists: qHTS cell viability counter screen in human keratinocytes (AID 1919968; active = well fitted curve in the direction sought with a large enough effect in the repeat runs; an effect the other way counts as inactive or inconclusive; also: nearly all actives have a fitted effect of over 55% in size). Summed up: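 HaCaT ARE reporter line, 1,500 cells/well; 5 h settle, 37 C/5% CO2; cpd in DMSO pinned; 23 h exposure; CellTiter-Fluor, 1 h; fluorescence.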
On the technique in general: qHTS replaces the single test concentration by a dilution series.

The nature of assay [2]: Nuclear factor erythroid 2-related factor 2/antioxidant responsive element (Nrf2/ARE) small molecule agonists: luciferase reporter gene qHTS assay in human keratinocytes (AID 1919969). Also: nearly all actives have a fitted effect of over 35% in size. Also: potency is read from the fitted curve at half-maximal effect. On the technique in general: Reporter assays use an easily measured gene product as a stand-in for the process of interest.
Assay [3] concerns the target Gonadotropin-releasing hormone receptor (Homo sapiens) (UniProt P30968). Briefly: Human gonadotropin-releasing hormone receptor (GnRHR) small molecule agonists, calcium flux assay in GnRHR-HEK293 cells (AID 1920063). Also: nearly all actives have a fitted effect of over 35% in size. Summed up:
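GnRHR-HEK293, 1500 cells/well, 18 h 37 C/5% CO2; Ca dye 1 h 37 C; cpd pinned (DMSO), agonist mode; kinetic FL 480/540, 3 min, 1 s reads; 15 conc, n=3.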

Assay [4] addresses KiSS-1 receptor (Homo sapiens) (UniProt Q969F8). Briefly: Human kisspeptin (KISS1R) small molecule agonists, calcium flux assay in KISS1R-HEK293 cells (AID 1920064; active = well fitted curve in the direction sought with a large enough effect in the repeat runs; an effect the other way counts as inactive or inconclusive). The method, boiled down: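 Stable human KISS1R HEK293 line; 18 h plating, 37 C/5% CO2; calcium dye 1 h 37 C; compound pin transfer; kinetic fluorescence Ex/Em 480/540, 3 min.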
(A change in cytosolic calcium serves as a functional read-out for many receptors and channels.)

Assay [5] in a line: G protein-coupled receptor (GPCR) small molecule agonists, calcium flux assay: HEK293 wild type cell line counter screen (AID 1920065). The method, boiled down: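 Kinetic fluorescence at Ex/Em 480/540, recorded every second over 3 min, served as the read-out after compound addition. Each compound was tested at 15 concentrations in triplicate on cells pre-loaded with calcium dye for 1 h.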

Assay [6] in a line: p53 small molecule agonists, cell-based qHTS assay with human liver microsomes (AID 1963577). Summed up:
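Fluorescence of the beta-lactamase reporter in p53RE-bla cells, detected with LiveBLAzer substrate (2 h, room temperature, dark), served as the read-out after 16 h compound exposure at 37 C with human liver microsomes and NADPH, each 0.5 mg/mL final.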

The nature of assay [7]: p53 small molecule agonists, cell-based qHTS assay with rat liver microsomes (AID 1963578). The method, boiled down:
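Cells carrying a p53 response element–beta-lactamase reporter were plated and rested 5 h, then dosed with compound in DMSO plus rat liver microsomes and NADPH, each at 0.5 mg/mL final. After 16 h at 37 C, LiveBLAzer substrate was added for 2 h.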

A short description of assay [8]: p53 small molecule agonists, cell-based qHTS assay with human liver microsomes: qHTS cell viability counter screen (AID 1963579). Also: nearly all actives have a fitted effect of over 45% in size. Summed up: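 Cytotoxicity counter screen: p53RE-bla, 4,000 cells/well; 5 h settle, 37 C/5% CO2; cpd + HLM 0.5 mg/mL + NADPH 0.5 mg/mL (final); 16 h, 37 C; CellTiter-Glo, 30 min RT, luminescence.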
Assay [9] in a line: p53 small molecule agonists, cell-based qHTS assay with rat liver microsomes: qHTS cell viability counter screen (AID 1963580). Also: nearly all actives have a fitted effect of over 45% in size. The method, boiled down: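 p53RE-bla HCT-116 cells (4,000/well) rested 5 h at 37 C, then given Tox21 compounds in DMSO with rat liver microsomes (0.5 mg/mL final) plus NADPH (0.5 mg/mL final) for 16 h at 37 C. Viability read by CellTiter-Glo luminescence after 30 min at room temperature.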

The nature of assay [10]: p53 small molecule agonists, cell-based qHTS assay: qHTS cell viability counter screen (AID 1963581). Also: nearly all actives have a fitted effect of over 45% in size. Summed up:
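HCT-116 p53RE-bla cells, 4,000/well, plated 5 h before compound pin transfer; 16 h at 37 C; bla substrate 2 h RT; then CellTiter-Glo, 30 min RT, luminescence.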

Assay [11] is described as follows: p53 small molecule agonists, cell-based qHTS assay (AID 1963582; active = well fitted activation curve with a large enough effect in the signal ratio in the repeat runs, not every such curve was filed as active; the % refers to the signal ratio). Summed up: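 Reporter line: p53RE-bla. Pre-incubation 5 h, 37 C, 5% CO2; compound (DMSO, pin tool) 16 h, 37 C; B/G FRET substrate 2 h RT; fluorescence intensity read.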
For assay [12], the target named is 5-hydroxytryptamine receptor 2A (Homo sapiens) (UniProt P28223). Briefly: 5-hydroxytryptamine receptor 2A (HTR2A) small molecule antagonists, cell-based qHTS assay (AID 1963586). Also: nearly all actives have a fitted effect of over 45% in size. Summed up: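 Antagonist-mode intracellular calcium assay: DOI (4 nM) added after 5 min compound pre-incubation at room temperature to dye-loaded HTR2A-CHO cells. Fluorescence followed for 3 min, sampled every second.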

Assay [13] shares this target. Put plainly: 5-hydroxytryptamine receptor 2A (HTR2A) small molecule agonists, cell-based qHTS assay (AID 1963587). Also: nearly all actives have a fitted effect of over 30% in size. Summed up:
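HTR2A-CHO cells, plated 18 h at 37 C/5% CO2, dye-loaded 1 h at 37 C; compounds in DMSO added by pin tool (agonist mode). Intracellular calcium flux read as kinetic fluorescence on FDSS over 2 min at 1 s intervals.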

The target of assay [14] is Muscarinic acetylcholine receptor M1 (Homo sapiens) (UniProt P11229). Put plainly: Cholinergic receptor muscarinic 1 (CHRM1) small molecule antagonists, cell-based qHTS assay (AID 1963588). Also: nearly all actives have a fitted effect of over 40% in size. The method, boiled down:
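CHRM1-CHO calcium-flux assay, antagonist mode. Cells were seeded 18 h, dye-loaded 1 h at 37 C and given compound for 5 min at RT, then acetylcholine was added at 50nM. FDSS fluorescence was read 3 min; 15 concentrations, three runs.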

Assay [15] shares this target. Put plainly: Cholinergic receptor muscarinic 1 (CHRM1) small molecule agonists, cell-based qHTS assay (AID 1963589). Also: nearly all actives have a fitted effect of over 35% in size. The method, boiled down: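 Human M1 in stable CHO line; 18 h plating, 1 h dye load 37 C; cpd added (agonist mode); Ca2+ fluorescence kinetic read, 1 s intervals; 15 conc, 3 runs.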
The nature of assay [16]: cAMP Responsive Elements (CRE) small molecule agonists, cell-based qHTS assay (AID 1963590). The method, boiled down:
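HEK 293T CRE-bla, 2,000 cells/well, 18 h preincubation 37 C/5% CO2; cpds (DMSO) pinned, 3 h; LiveBLAzer B/G FRET substrate, 2 h RT.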

A short description of assay [17]: cAMP Responsive Elements (CRE) small molecule antagonists, cell-based qHTS assay (AID 1963591; active = well fitted inhibition curve with a large enough effect in the signal ratio in the repeat runs, not every such curve was filed as active; the % refers to the signal ratio). The method, boiled down: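 Beta-lactamase reporter read by FRET substrate (LiveBLAzer B/G) after 2 h at room temperature. CRE-bla HEK293T cells had received compound plus 0.25 uM (final) NKH477 for 3 h at 37 °C.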
The target of assay [18] is D(2) dopamine receptor (Homo sapiens) (UniProt P14416). Put plainly: Dopamine D2 receptor (DRD2) small molecule agonists, cell-based qHTS assay (AID 1963594). Also: nearly all actives have a fitted effect of over 35% in size. The method, boiled down:
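HEK293 cells stably expressing DRD2 were cultured 24 h at 37 C, then given Ro20-1724 (0.1 mM final) and compounds for 10 min at room temperature. NKH477 (200nM) was then added for 30 min. cAMP was read by HTRF.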

For assay [19] the target is unchanged. Put plainly: Dopamine D2 receptor (DRD2) small molecule antagonists, cell-based qHTS assay (AID 1963595; active = well fitted inhibition curve with a large enough effect in the signal ratio in the repeat runs, with a control signal flat; the % refers to the signal ratio). The method, boiled down:
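Human DRD2 antagonist qHTS measuring cAMP by HTRF. The cells are exposed to compound for 10 min, then to NKH477 (200 nM) and quinpirole (12 nM) for 30 min at RT, with Ro20-1724 (0.1 mM) present throughout.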

Assay [20] concerns the target Beta-2 adrenergic receptor (Homo sapiens) (UniProt P07550). Briefly: Adrenergic beta2 receptor (ADRB2) small molecule antagonists, cell-based qHTS assay (AID 1963592). Also: series mostly up to about 92 µM; nearly all actives have a fitted effect of over 50% in size. The method, boiled down:
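Cells (CHO, stable ADRB2 overexpression) incubated 18-20hr at 37C; compounds added from DMSO; agonist mix (1nM isoproterenol, 100uM IBMX, 25uM Ro-20-1724) added; 0.5hr RT; d2-cAMP and anti-cAMP-cryptate added; 1hr RT; 665/615 nm read.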

Several values for one entry are separate records, joined by “and”; a condition that tells them apart may be missing. Equal entries are not always repeated. Results filed as inconclusive are left out. The source holds several records for some structures; these can differ, active in one and inactive in another. Activity calls are given as the source filed them. Unless noted, calls follow the shape of the full dose curve.

D(2) dopamine receptor (Homo sapiens), sequence (P14416 whole entry, looked up): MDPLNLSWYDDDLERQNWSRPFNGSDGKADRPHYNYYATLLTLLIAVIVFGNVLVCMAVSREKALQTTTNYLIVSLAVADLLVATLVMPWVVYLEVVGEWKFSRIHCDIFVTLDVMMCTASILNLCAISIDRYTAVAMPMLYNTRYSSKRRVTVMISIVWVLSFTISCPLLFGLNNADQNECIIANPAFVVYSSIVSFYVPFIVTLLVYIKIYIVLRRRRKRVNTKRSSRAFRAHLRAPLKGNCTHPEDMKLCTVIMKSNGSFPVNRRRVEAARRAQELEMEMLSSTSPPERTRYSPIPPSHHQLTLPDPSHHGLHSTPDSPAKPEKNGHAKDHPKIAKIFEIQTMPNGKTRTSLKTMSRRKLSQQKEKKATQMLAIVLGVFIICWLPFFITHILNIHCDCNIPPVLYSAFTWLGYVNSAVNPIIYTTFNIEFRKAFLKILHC
Gonadotropin-releasing hormone receptor (Homo sapiens), sequence (P30968 whole entry, looked up): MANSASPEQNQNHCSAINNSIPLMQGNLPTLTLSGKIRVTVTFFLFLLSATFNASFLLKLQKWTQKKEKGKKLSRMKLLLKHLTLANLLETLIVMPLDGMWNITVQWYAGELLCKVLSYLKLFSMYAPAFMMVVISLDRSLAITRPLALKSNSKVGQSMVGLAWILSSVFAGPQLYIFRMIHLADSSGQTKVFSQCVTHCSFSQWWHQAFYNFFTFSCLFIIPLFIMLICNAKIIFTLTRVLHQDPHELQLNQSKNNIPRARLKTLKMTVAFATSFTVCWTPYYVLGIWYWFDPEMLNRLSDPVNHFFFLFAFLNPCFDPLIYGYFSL
Beta-2 adrenergic receptor (Homo sapiens), sequence (P07550 whole entry, looked up): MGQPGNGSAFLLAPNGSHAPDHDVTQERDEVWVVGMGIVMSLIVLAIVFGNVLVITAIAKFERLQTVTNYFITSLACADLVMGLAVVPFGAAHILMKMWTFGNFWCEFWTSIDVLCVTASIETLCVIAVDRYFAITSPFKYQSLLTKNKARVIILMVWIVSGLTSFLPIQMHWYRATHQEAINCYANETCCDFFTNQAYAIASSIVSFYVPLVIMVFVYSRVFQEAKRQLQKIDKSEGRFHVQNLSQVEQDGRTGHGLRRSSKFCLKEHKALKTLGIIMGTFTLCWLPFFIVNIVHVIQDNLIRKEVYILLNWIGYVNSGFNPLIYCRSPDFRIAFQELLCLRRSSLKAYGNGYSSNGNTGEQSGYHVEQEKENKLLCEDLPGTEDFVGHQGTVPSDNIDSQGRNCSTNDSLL
Muscarinic acetylcholine receptor M1 (Homo sapiens), sequence (P11229 whole entry, looked up): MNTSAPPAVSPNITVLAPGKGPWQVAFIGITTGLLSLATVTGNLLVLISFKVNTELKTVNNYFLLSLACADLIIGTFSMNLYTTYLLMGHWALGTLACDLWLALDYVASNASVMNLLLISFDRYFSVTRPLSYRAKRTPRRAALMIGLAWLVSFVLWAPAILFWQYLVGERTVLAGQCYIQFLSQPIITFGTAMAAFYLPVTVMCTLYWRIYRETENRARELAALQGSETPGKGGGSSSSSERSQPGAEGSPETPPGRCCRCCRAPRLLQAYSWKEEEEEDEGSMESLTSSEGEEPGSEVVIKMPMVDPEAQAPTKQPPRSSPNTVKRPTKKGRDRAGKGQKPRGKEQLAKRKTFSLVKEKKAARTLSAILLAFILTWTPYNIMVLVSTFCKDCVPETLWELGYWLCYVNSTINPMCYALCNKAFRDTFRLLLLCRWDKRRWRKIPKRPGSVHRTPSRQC
5-hydroxytryptamine receptor 2A (Homo sapiens), sequence (P28223 whole entry, looked up): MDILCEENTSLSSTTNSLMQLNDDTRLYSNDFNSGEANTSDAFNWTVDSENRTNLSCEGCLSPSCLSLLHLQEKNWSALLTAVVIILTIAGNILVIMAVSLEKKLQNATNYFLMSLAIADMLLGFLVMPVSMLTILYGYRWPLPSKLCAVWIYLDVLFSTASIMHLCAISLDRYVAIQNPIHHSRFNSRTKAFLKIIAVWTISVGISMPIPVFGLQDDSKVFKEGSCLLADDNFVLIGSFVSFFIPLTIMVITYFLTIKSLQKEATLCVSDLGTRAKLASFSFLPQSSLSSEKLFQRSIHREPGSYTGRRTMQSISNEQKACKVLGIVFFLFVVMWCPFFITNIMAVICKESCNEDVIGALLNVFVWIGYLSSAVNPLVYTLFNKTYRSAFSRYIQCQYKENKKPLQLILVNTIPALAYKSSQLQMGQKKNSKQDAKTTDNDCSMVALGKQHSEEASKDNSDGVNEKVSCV
KiSS-1 receptor (Homo sapiens), sequence (Q969F8 whole entry, looked up): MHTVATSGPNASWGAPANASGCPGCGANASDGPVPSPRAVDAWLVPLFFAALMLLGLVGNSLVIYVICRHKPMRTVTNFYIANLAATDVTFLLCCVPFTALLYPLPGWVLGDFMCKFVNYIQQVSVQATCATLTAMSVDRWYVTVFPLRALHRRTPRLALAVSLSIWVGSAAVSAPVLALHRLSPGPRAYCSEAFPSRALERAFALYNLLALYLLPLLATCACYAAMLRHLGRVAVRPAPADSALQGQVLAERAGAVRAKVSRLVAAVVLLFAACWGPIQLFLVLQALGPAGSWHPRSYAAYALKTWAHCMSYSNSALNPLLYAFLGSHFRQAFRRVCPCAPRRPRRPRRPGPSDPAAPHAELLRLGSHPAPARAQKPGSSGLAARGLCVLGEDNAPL

For the compound `CCCCCCCCC`, the Potency result in [1], in assay [2], in [3], in assay [4], in [5] and in assay [6] was “inactive” each time. The Potency result in assay [7], in assay [8], in assay [9], in assay [10], in assay [11] and in assay [12] was “inactive” each time. The Potency entry in assay [13], in assay [14], in [15], in assay [16], in assay [17] and in assay [18] was “inactive” each time. In assay [19], the Potency result was “inactive”.
Regarding `C/C=C1/CC2C=CC1C2` (stereo unspecified), the Potency entry in assay [1], in assay [2], in assay [3], in [4], in [5] and in [6] was “inactive” each time. Besides, the Potency entry in [7], in assay [8], in [9], in assay [10], in [11] and in [12] was “inactive” in each case. The Potency result in assay [13], in [14], in assay [15], in assay [16], in [17] and in assay [20] was “inactive” each time. Besides, the Potency entry in assay [18] and in assay [19] was “inactive” in each case.
`CC(=O)Oc1c(C)c(C)c2c(c1C)CC[C@@](C)(CCC[C@H](C)CCC[C@H](C)CCCC(C)C)O2`: the Potency result in assay [1], in [2], in assay [3], in assay [4], in assay [5] and in assay [6] was “inactive” in each case. Besides, the Potency result in [7], in assay [8], in assay [9], in [10], in [11] and in [12] was “inactive” throughout. The Potency result in [13], in assay [14], in assay [15], in assay [16], in [17] and in assay [18] was “inactive” in each case. Moreover, the Potency result in assay [19] was “inactive”.
Consider `Nc1cccc(N)c1`, for which the Potency result in assay [1], in assay [3], in [4], in assay [5], in [6] and in assay [7] was “inactive” in each case. For the same compound, the Potency result in assay [8], in assay [9], in assay [10], in assay [11], in [12] and in assay [13] was “inactive” in each case. In addition, the Potency result in assay [14], in assay [15], in assay [16], in assay [17], in assay [18] and in assay [19] was “inactive” in each case. Also, the Potency entry in [2] is “inactive and 21.4 µM (active)”.
As to `CCCCCCCCCCCCCO`, the Potency entry in assay [1], in [2], in assay [3], in [4], in [5] and in [6] was “inactive” each time. In addition, the Potency entry in assay [7], in [8], in assay [9], in [10], in assay [11] and in assay [12] was “inactive” throughout. The Potency result in assay [13], in assay [14], in assay [15], in assay [16], in assay [17] and in assay [18] was “inactive” throughout. In [19], the Potency result was “inactive”.
In the case of `C=C(C)C(=O)OCCCCCC`, the Potency result in assay [1], in assay [2], in [3], in assay [4], in [5] and in [6] was “inactive” in each case. In addition, the Potency entry in assay [7], in [8], in [9], in assay [10], in assay [11] and in assay [12] was “inactive” each time. The Potency entry in [13], in [14], in assay [15], in assay [16], in assay [17] and in assay [20] was “inactive” each time. For the same compound, the Potency result in [18] and in assay [19] was “inactive” in each case.
Turning to `CC(=O)OCC(=O)[C@@]12N=C(C)O[C@@H]1C[C@H]1[C@@H]3CCC4=CC(=O)C=C[C@]4(C)[C@H]3[C@@H](O)C[C@@]12C`, the Potency result in [1], in assay [2], in assay [3], in assay [4], in assay [5] and in assay [6] was “inactive” throughout. The Potency result in [7], in [8], in assay [9], in assay [10], in assay [11] and in assay [12] was “inactive” each time. Further, the Potency entry in assay [13], in assay [14], in assay [15], in [16], in assay [17] and in [20] was “inactive” in each case. Further, the Potency entry in assay [18] and in assay [19] was “inactive” each time.
`CNC(=S)N(C)C`: the Potency entry in assay [1], in assay [2], in [3], in assay [4], in [5] and in [6] was “inactive” throughout. Moreover, the Potency result in [7], in [8], in assay [9], in assay [10], in assay [11] and in assay [12] was “inactive” each time. For the same compound, the Potency entry in [13], in assay [14], in assay [15], in assay [16], in assay [17] and in assay [20] was “inactive” in each case. The Potency entry in assay [18] and in assay [19] was “inactive” in each case.

These data come from PubChem BioAssay (Tox21).
